# Where “and” joins values, the source holds several entries; their conditions need not be identical. Equal entries are not always repeated. Results filed as inconclusive are left out. Where a call stands in place of a potency, no number is given. Calls of active or inactive are those of the source. Unless noted, calls come from the whole dose curve; as a rule, active = well fitted curve in the direction sought with a large enough effect; inconclusive = small, poorly fitted or top-dose-only effect, or another doubt; inactive = no such curve, though single readings can be large; an effect the other way counts as inactive or inconclusive.
# Experiments:
# [1] = target: ATP-dependent 6-phosphofructokinase (Trypanosoma brucei brucei) (UniProt O15648); test: qHTS Assay to Find Inhibitors of T. brucei phosphofructokinase: hit validation (AID 492961);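 note: luminescence reports ADP formed as PFK phosphorylates fructose-6-phosphate with ATP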
# How it was run: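 ADP-Glo luminescence read-out of ADP formed by 1.25 nM PFK from 0.1 mM ATP and 0.5 mM F6P (TEA pH 8.0, 45 min, RT). Compounds titrated; activity normalized to no-enzyme and full-enzyme controls.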
# [2] = S16 Schwann cell PMP22 intronic element beta-lactamase assay (AID 624044; calls by dose curve; note: nearly all actives have a fitted effect of over 15% in size; note: potency is the fitted concentration of half-maximal effect)
# How it was run: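 Beta-lactamase reporter under a PMP22 intronic regulatory element in stable S16 rat Schwann cells; 24 h compound exposure. 460 nm blue signal normalized between DMSO (0%) and potassium clavulanate, with 535 nm FRET tracking viability; curves classed by r2 and response.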
# CP203 = test: qHTS profiling for inhibitors of Plasmodium falciparum proliferation (AID 504749); note: nearly all actives have a fitted effect of over 60% in size; note: potency is the fitted concentration of half-maximal effect; settings: P. falciparum in erythrocytes, SYBR Green DNA, 72 h; series mostly up to 28.7 µM
# How it was run: (§1)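 In a 72 h erythrocytic culture (37 C, humidified, 5% CO2) at 2.5% hematocrit and 0.3% starting parasitemia, compounds were tested; SYBR Green I in detergent lysis buffer stained parasite DNA overnight.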
# CP215 = test: as above; settings: P. falciparum in erythrocytes, SYBR Green DNA, 72 h; series mostly up to 28.7 µM
# How it was run: as §1
# Dd2 = test: as above; settings: P. falciparum in erythrocytes, SYBR Green DNA, 72 h; series mostly up to 28.7 µM
# How it was run: as §1
# P93_24 = test: as above; settings: P. falciparum in erythrocytes, SYBR Green DNA, 72 h; series mostly up to 28.7 µM
# How it was run: as §1
# TAB165 = test: as above; settings: P. falciparum in erythrocytes, SYBR Green DNA, 72 h; series mostly up to 28.7 µM
# How it was run: as §1
# [3] = target: Peroxisome proliferator-activated receptor delta (Homo sapiens) (UniProt Q03181); test: qHTS assay for small molecule antagonists of peroxisome proliferator-activated receptor delta signaling (AID 588535; active = well fitted inhibition curve with a large enough effect in the signal ratio, with a control signal flat, not every such curve was filed as active; the % refers to the signal ratio)
# How it was run: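 Antagonist-mode qHTS using GeneBLAzer PPAR-delta-UAS-bla HEK293T cells; compound exposure 18 hrs at 37 C over a titration. Ratiometric CCF4 fluorescence at 460/530 nm; concentration-response points fitted to the Hill equation.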
# [4] = target: Peroxisome proliferator-activated receptor gamma (Homo sapiens) (UniProt P37231); test: qHTS assay for small molecule agonists of peroxisome proliferator-activated receptor gamma signaling (AID 588536; active = well fitted curve in the direction sought with a large enough effect in the signal ratio, with a control signal flat, not every such curve was filed as active; the % refers to the signal ratio)
# How it was run: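 Cells were plated and held 6–6.5 h at 37 C, then compounds were added as a titration series. After a further 16 h, CCF4 dye was loaded for 2 h at room temperature and emission at 460/530 nm recorded.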
# [5] = qHTS assay for small molecule antagonists of retinoid X receptor alpha signaling (AID 588546; active = well fitted inhibition curve with a large enough effect in the signal ratio, with a control signal flat, not every such curve was filed as active; the % refers to the signal ratio;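 note: cells stimulated with 9-cis-retinoic acid as agonist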); settings: HEK293T RXRa-UAS-bla, beta-lactamase ratio, antagonist mode; measured here: W530 green channel, cytotoxicity proxy
# How it was run: (§2)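 Beta-lactamase reporter inhibition, read as CCF4 fluorescence ratio (ex 405, em 460/530 nm) after 2 h at RT. HEK293T UAS-bla cells, 2500/well, were stimulated with 9-cis-RA at 500 or 100 nM final alongside test compound for 18 h at 37 C.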
# [6] = target: Retinoic acid receptor RXR-alpha (Homo sapiens) (UniProt P19793); test: as above; settings: HEK293T RXRa-UAS-bla, beta-lactamase ratio, antagonist mode
# How it was run: as §2
# [7] = qHTS assay for environmental chemicals that activate the Aryl hydrocarbon Receptor (AhR) signaling pathway (AID 651777); settings: 1A2-DRE human hepatoma cells, luciferase, 24 h; activation: stronger effect = higher value; note: nearly all actives have a fitted effect of over 15% in size
# How it was run: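 Luminescence (One-Glo, 30 min, room temperature) reports AhR-driven luciferase in stably transfected human hepatoma cells bearing DRE and CYP1A2 promoter. Cells (1,200/well) were treated with compound for 24 hr at 37 C in qHTS format.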
# [8] = target: Peroxisome proliferator-activated receptor alpha (Homo sapiens) (UniProt Q07869); test: qHTS assay for small molecule agonists of the peroxisome proliferator-activated receptor alpha (PPARalpha) signaling pathway (AID 651778); settings: PathHunter PPARalpha complementation, chemiluminescence, 6 h; max response: stronger effect = higher value
# How it was run: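 Chemiluminescence from complemented enzyme reported PPARalpha activation in cells after 6 hr of compound treatment at 37 C. The detection reagent was incubated for 60 min at room temperature, and compounds were scored as agonists.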
# [9] = qHTS assay for small molecule agonists of the antioxidant response element (ARE) signaling pathway measured by Nrf2-dependant transcriptional activity (AID 720636; active = well fitted curve in the direction sought with a large enough effect in the repeat runs; an effect the other way counts as inactive or inconclusive)
# How it was run: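 Nrf2-dependent transcription read as ONE-Glo luciferase signal from ARE-luc HepG2 reporter cells after 16 hr compound treatment at 37 C, 5% CO2, in assay medium with 1% dialyzed FBS.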
# [10] = qHTS assay for small molecule agonists of the antioxidant response element (ARE) signaling pathway measured by Nrf2-dependant transcriptional activity - cell viability counter screen (AID 720653; active = well fitted curve in the direction sought with a large enough effect in the repeat runs; an effect the other way counts as inactive or inconclusive); settings: ARE-bla HepG2 viability, CellTiter-Glo ATP luminescence, 16 h; max response: stronger effect = lower value
# How it was run: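 Cytotoxicity counter screen: intracellular ATP quantified by CellTiter-Glo luminescence in the same ARE-bla HepG2 plates, after 16 h compound exposure and a 2 h beta-lactamase substrate step.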
# [11] = qHTS assay for cell viability of HEK293 cells (AID 743288); settings: ATP luminescence (CellTiter-Glo), 18 h; max response: stronger effect = lower value; note: nearly all actives have a fitted effect of over 50% in size
# How it was run: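 Readout is luciferase-coupled ATP content (CellTiter-Glo luminescence, 30 min room temperature) as a measure of metabolically competent cells. Parental HEK293 cells were plated 5 h or more before compound addition, then treated 18 h at 37 C.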
# [12] = target: Nuclear receptor subfamily 1 group I member 2 (Rattus norvegicus) (UniProt Q9R1A7); test: qHTS assay for small molecule activators of the rat pregnane X receptor (rPXR) signaling pathway (AID 651751; call rule not given here); settings: rPXR reporter cells, luciferase (One-Glo), 24 h
# FAB9 = test: qHTS profiling for inhibitors of Plasmodium falciparum proliferation (AID 504749); note: nearly all actives have a fitted effect of over 60% in size; note: potency is the fitted concentration of half-maximal effect; settings: P. falciparum in erythrocytes, SYBR Green DNA, 72 h; series mostly up to 28.7 µM
# How it was run: as §1
# PC49 = test: as above; settings: P. falciparum in erythrocytes, SYBR Green DNA, 72 h; series mostly up to 28.7 µM
# How it was run: as §1
# [13] = target: Mitogen-activated protein kinase 10 (Mus musculus) (UniProt Q61831); test: JNK3 AlphaScreen Assay (AID 530; active = well fitted curve in either direction with a large enough effect, not every such curve was filed as active;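 note: kinase came from lysate of stimulated human HepG2 cells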; note: potency is the fitted concentration of half-maximal effect)
# How it was run: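 Kinase buffer: 20 mM Tris-HCl pH 7.6, 10 mM MgCl2, 1 mM DTT, 0.1 mM Na3VO4, 0.01% Tween-20; ATP 10 uM. Substrate biotin-GST-cJun(1-79), enzyme from activated HepG2 lysates. Detection by Ser73 phospho-antibody AlphaScreen.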
# Peroxisome proliferator-activated receptor alpha (Homo sapiens), sequence (Q07869 whole entry, looked up): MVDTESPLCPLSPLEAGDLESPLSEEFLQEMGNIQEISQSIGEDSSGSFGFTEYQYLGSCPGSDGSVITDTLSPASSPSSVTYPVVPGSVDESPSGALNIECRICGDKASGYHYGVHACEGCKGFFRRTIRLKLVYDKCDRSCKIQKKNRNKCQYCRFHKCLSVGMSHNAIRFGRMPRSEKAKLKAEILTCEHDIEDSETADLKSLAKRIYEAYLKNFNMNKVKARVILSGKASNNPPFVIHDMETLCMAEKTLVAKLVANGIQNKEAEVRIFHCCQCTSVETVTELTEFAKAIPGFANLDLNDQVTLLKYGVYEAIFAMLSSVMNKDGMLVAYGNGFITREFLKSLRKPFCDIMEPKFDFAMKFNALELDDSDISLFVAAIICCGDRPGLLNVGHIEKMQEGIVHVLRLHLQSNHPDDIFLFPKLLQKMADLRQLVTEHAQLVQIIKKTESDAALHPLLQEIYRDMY
# Peroxisome proliferator-activated receptor gamma (Homo sapiens), sequence (P37231 whole entry, looked up): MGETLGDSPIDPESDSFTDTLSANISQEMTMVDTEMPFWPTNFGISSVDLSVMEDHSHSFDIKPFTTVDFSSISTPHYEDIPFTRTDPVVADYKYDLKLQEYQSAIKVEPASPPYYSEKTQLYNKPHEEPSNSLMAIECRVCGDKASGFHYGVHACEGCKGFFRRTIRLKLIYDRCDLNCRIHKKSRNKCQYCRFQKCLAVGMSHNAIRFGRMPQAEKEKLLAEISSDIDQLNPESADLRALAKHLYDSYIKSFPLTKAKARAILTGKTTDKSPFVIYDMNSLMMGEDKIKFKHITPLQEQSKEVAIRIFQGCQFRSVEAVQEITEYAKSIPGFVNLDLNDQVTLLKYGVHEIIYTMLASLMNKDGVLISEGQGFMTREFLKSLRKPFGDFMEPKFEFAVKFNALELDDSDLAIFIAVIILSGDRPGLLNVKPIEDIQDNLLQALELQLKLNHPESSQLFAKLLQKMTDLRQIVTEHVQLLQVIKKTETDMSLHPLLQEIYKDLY
# Peroxisome proliferator-activated receptor delta (Homo sapiens), sequence (Q03181 whole entry, looked up): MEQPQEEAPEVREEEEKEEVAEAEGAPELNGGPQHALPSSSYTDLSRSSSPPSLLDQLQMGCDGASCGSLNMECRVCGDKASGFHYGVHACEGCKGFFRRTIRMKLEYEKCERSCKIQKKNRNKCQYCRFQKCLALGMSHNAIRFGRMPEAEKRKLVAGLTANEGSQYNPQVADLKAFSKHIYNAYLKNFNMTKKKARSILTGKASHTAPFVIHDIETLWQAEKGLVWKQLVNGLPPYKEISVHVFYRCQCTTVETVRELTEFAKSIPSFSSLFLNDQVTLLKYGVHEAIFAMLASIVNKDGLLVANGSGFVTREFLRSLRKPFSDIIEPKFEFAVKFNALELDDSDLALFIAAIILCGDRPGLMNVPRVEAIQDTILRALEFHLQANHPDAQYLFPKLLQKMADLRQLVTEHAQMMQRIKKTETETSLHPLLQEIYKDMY
# Nuclear receptor subfamily 1 group I member 2 (Rattus norvegicus), sequence (Q9R1A7 whole entry, looked up): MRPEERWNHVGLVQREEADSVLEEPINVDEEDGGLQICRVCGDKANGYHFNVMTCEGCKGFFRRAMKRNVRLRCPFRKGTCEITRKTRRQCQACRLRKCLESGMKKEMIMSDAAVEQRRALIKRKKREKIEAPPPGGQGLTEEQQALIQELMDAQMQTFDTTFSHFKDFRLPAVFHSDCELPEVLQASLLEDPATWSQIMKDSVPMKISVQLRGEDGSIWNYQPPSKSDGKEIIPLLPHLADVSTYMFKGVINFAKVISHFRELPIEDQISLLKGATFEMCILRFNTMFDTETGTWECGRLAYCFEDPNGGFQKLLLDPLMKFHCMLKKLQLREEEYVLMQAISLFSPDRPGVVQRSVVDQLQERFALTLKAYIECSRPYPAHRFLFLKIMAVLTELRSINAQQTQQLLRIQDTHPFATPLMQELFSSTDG
# ATP-dependent 6-phosphofructokinase (Trypanosoma brucei brucei), sequence (O15648 whole entry, looked up): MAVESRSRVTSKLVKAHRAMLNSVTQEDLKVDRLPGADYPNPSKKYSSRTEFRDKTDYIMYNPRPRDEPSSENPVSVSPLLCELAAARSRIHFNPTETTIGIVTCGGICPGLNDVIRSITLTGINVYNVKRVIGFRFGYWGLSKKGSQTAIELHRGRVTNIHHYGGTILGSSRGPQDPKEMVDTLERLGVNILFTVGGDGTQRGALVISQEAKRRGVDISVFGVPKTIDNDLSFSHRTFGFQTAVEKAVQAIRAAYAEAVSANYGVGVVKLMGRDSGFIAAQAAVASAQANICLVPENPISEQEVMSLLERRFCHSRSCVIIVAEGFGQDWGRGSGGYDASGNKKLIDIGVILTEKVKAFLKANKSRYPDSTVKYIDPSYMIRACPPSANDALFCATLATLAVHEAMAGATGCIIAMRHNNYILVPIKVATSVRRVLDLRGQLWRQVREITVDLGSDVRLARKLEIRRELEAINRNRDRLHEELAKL
# Retinoic acid receptor RXR-alpha (Homo sapiens), sequence (P19793 whole entry, looked up): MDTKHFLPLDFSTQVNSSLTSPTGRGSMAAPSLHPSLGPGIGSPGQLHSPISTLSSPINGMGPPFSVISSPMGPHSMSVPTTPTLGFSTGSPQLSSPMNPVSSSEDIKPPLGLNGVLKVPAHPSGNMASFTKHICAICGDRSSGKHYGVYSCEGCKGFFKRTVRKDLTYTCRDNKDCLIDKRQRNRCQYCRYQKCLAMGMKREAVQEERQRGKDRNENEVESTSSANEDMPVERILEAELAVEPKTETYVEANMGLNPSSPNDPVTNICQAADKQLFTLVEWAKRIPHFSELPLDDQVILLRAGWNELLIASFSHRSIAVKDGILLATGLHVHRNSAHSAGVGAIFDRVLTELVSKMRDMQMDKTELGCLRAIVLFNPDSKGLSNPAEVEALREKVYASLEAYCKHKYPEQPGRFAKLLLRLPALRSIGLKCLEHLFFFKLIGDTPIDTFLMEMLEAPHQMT
smiles,measurement,setting,value
Cc1cc(CC(C)CC(C)(C)C)n(O)c(=O)c1 (centres undefined),outcome,[1],inactive
same,Potency,[2],2510 nM (active)
same,Potency,CP203,3380 nM (active)
same,Potency,CP215,2130 nM (active)
same,Potency,Dd2,7940 nM (active)
same,Potency,P93_24,2240 nM (active)
same,Potency,TAB165,1780 nM (active)
Cc1cccc(O)c1,Potency,[3],inactive
same,outcome,[4],inactive
same,max response,[5],-8.57% and -4.8%
same,max response,[6],-27.1% (inactive) and -3.41% (inactive)
same,activation,[7],3.54% (inactive) and 0.802% (inactive)
same,max response,[8],-4.41% (inactive) and -2.22% (inactive)
same,Potency,[9],inactive
same,max response,[10],2.52% (inactive) and 7.45% (inactive)
same,max response,[11],-15.7% (inactive) and -2.81% (inactive)
same,max response,[12],-3.23% (inactive) and 0.598% (inactive)
CCC(=O)O[C@@H](OP(=O)(CCCCc1ccccc1)CC(=O)N1C[C@H](C2CCCCC2)C[C@H]1C(=O)O)C(C)C (some centres undefined),outcome,[1],inactive
same,Potency,CP215,inactive
same,Potency,Dd2,inactive
same,Potency,FAB9,inactive
same,Potency,PC49,inactive
same,Potency,TAB165,inactive
Nc1nc(Cl)nc2c1ncn2C1CC(O)C(CO)O1 (centres undefined),Potency,[2],3550 nM (active)
same,Potency,CP203,inactive
same,Potency,CP215,inactive
O=c1cc(-c2cccc(O)c2)oc2c(O)c(O)ccc12,Potency,[13],7940 nM (active)
CC1(C)S[C@@H]2[C@H](NC(=O)COc3ccccc3)C(=O)N2[C@H]1C(=O)O,outcome,[1],inactive
same,Potency,[3],inactive
same,outcome,[4],inactive
same,max response,[5],-19.5%
same,max response,[6],2.91% (inactive)
same,Potency,[2],inactive
same,activation,[7],-1.58% (inactive)
same,max response,[8],-2.73% (inactive)
same,Potency,[9],inactive
same,max response,[10],-8.85% (inactive)
same,max response,[11],-6.9% (inactive)
same,Potency,CP203,inactive
same,Potency,CP215,inactive
same,Potency,Dd2,inactive
same,Potency,FAB9,inactive
same,Potency,P93_24,inactive
same,Potency,PC49,inactive
same,Potency,TAB165,inactive
same,max response,[12],-0.437% (inactive)
CC1CCC(C(C)C)C(OC(=O)c2ccccc2O)C1 (centres undefined),outcome,[1],inactive
same,Potency,[2],inactive
same,Potency,CP203,inactive
same,Potency,CP215,inactive
same,Potency,Dd2,inactive
same,Potency,FAB9,inactive
same,Potency,P93_24,inactive
same,Potency,PC49,inactive
same,Potency,TAB165,inactive
CO/N=C(/C(=O)N[C@@H]1C(=O)N2C(C(=O)O)=CCS[C@H]12)c1csc(N)n1,Potency,[2],inactive
same,Potency,CP203,inactive
same,Potency,CP215,inactive
same,Potency,Dd2,inactive
same,Potency,FAB9,inactive
same,Potency,P93_24,inactive
same,Potency,PC49,inactive
same,Potency,TAB165,inactive
O=[N+]([O-])c1cccc(Cl)c1Cl,Potency,[13],inactive
same,Potency,[3],inactive
same,outcome,[4],inactive
same,max response,[5],3.16% and 3%
same,max response,[6],13.3% (inactive) and -13.6% (inactive)
same,activation,[7],0.0517% (inactive) and -0.399% (inactive)
same,max response,[8],-3.44% (inactive) and -1.57% (inactive)
same,Potency,[9],inactive
same,max response,[10],3.32% (inactive) and 9.85% (inactive)
same,max response,[11],-3.06% (inactive) and -4.76% (inactive)
same,max response,[12],-1.89% (inactive) and -3.78% (inactive)

# From PubChem BioAssay (NCATS)
